# High-throughput results deposited in PubChem BioAssay by Broad Institute.
# A selection: hits, their analogues and other compounds. The true share with any hit is near 2.4%.
# C diff growth: blocks growth of Clostridium difficile; 86,000 tested, 0.25% active; growth activity, negative = inhibition, % at 16 µg/mL (by protocol); Clostridium difficile clinical isolate growth, OD600, 24 h; stronger effect = lower value;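 active = mean growth activity at or below -80% and every replicate also at or below -80%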;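 note: 0% = DMSO wells and -100% = levofloxacin 16 µg/mL wells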
# Pf Dd2 inh: blocks growth of Plasmodium falciparum Dd2 parasites; 94,000 tested, 2.3% active; activity change, % at 10 µM; P. falciparum Dd2 growth, SYBR Green, 72 h; stronger effect = lower value; in the data active = activity change below about -80%
# Active calls of the source: *; x = no result shown; ! = not active in a repeat.
SMILES,C diff growth,Pf Dd2 inh
CC(=O)N1CC2(C1)[C@@H](c1ccccc1)[C@@H](CO)N2Cc1ccccc1F,8,-4
COc1ccc2c3c([nH]c2c1)[C@@H](CO)N(S(C)(=O)=O)CC31CCN(C(=O)CN(C)C)CC1,0,-38
Cc1ccccc1-c1ccc([C@H]2[C@H]3CN(C(=O)Nc4ccc(F)cc4)CC(=O)N3[C@H]2CO)cc1,-18,-72
C[C@@H]1CCCCO[C@@H](CN(C)CC2CC2)[C@@H](C)CN([C@H](C)CO)C(=O)c2cc(NC(=O)Nc3ccccc3)ccc2O1,10,-84*
COc1ccc(S(=O)(=O)N(C)C[C@@H]2Oc3c(NC(=O)Nc4ccccc4)cccc3C(=O)N([C@H](C)CO)C[C@H]2C)cc1,x,-9
CCNC(=O)[C@@H]1[C@@H](CO)[C@@H]2Cn3c(ccc(-c4ccccc4)c3=O)[C@@H]2N1Cc1ccccc1,1,0
C[C@@H]1CN([C@H](C)CO)C(=O)c2cccc(NC(=O)Nc3ccccc3)c2O[C@@H]1CN(C)C(=O)Nc1ccccc1,-12,-41
C[C@H](CO)N1C[C@H](C)[C@H](CN(C)CC2CCOCC2)Oc2ncc(C#C[C@@H](C)O)cc2C1=O,1,21
CCCN1[C@@H]2c3ccc(C4=CCCCC4)c(=O)n3C[C@@H]2[C@@H](CO)[C@@H]1C(=O)N(C)C,4,-9
COc1ccccc1NC(=O)N1C[C@@H]2N[C@H](C1)C2c1ccc(-c2ccc(C#N)cc2)cc1 (stereo partly drawn),16,-64
Cc1ccc(S(=O)(=O)N(C)C[C@H]2OCCCC[C@@H](C)Oc3ccc(NC(=O)Nc4ccccc4)cc3C(=O)N([C@H](C)CO)C[C@@H]2C)cc1,2,-25
C[C@H]1CN([C@@H](C)CO)C(=O)c2cc(-c3ccncc3)cnc2O[C@H]1CN(C)C(=O)Nc1ccc2c(c1)OCO2,-1,16
Fc1cccc(CN2C[C@@H]3N[C@H](C2)C3c2ccc(/C=C/c3ccccc3)cc2)c1 (stereo partly drawn),-100*!,-75
CN1c2ccc(C3=CCCCC3)cc2[C@@H]2[C@@H](CCN2C(=O)C2CCCCC2)[C@H]1CO,4,-75
C[C@@H]1CN([C@@H](C)CO)C(=O)c2cccc(NS(C)(=O)=O)c2O[C@@H]1CN(C)S(=O)(=O)c1ccccc1,-6,-29
C[C@@H]1CCCCO[C@H](CN(C)S(=O)(=O)c2cccs2)[C@@H](C)CN([C@@H](C)CO)C(=O)c2cc(NC(=O)CCC(F)(F)F)ccc2O1,5,-56
COc1ccc(-c2ccc(C3[C@@H]4CN(Cc5cccc(OC)c5)C[C@H]3N4)cc2)cc1 (stereo partly drawn),-81*!,-68
C[C@@H]1CN([C@@H](C)CO)C(=O)c2cc(NC(=O)C3CC3)ccc2O[C@@H]1CN(C)Cc1ccc(C(=O)Nc2ccccc2N)cc1,1,-18
Cc1ccc(-c2ccc(C3[C@@H]4CN(C(=O)Nc5ccc(C(F)(F)F)cc5)C[C@H]3N4)cc2)cc1 (stereo partly drawn),-92*!,-85*
C[C@@H]1CCCCO[C@H](CN(C)C)[C@H](C)CN([C@H](C)CO)C(=O)c2cc(NC(=O)Nc3cccc4ccccc34)ccc2O1,5,-86*
C[C@@H]1CN([C@H](C)CO)C(=O)c2cc(-c3ccc(F)cc3)cnc2O[C@H]1CN(C)Cc1cncnc1,2,-11
CN1CCN(C(=O)C[C@H]2CC[C@@H]3[C@@H](COc4ccc(NC(=O)C5CCCC5)cc4C(=O)N3C)O2)CC1,-1,8
COc1ccc2c3c(n(C)c2c1)[C@H](CO)N(C(=O)Nc1ccccc1F)CC31CN(C(=O)c2ccccc2F)C1,-12,-75
C[C@@H]1CN([C@H](C)CO)C(=O)c2cc(NC(=O)CCCCCC(=O)Nc3ccccc3N)ccc2O[C@@H](C)CCCCO[C@@H]1CN(C)S(=O)(=O)c1ccc(Cl)cc1,x,-78
Cc1ccc(S(=O)(=O)N(C)C[C@H]2OCCCC[C@@H](C)Oc3ccc(NS(=O)(=O)c4ccccc4)cc3C(=O)N([C@H](C)CO)C[C@H]2C)cc1,-8,-83*
SMILES,C diff growth,Pf Dd2 inh
CN1c2ccc(C#Cc3cccc(F)c3)cc2[C@H]2[C@H](CCN2S(=O)(=O)c2ccccc2F)[C@@H]1CO,-3,1
COc1ccc(S(=O)(=O)N(C)C[C@@H]2OCCCC[C@H](C)Oc3ccc(NS(=O)(=O)c4ccc(Cl)cc4)cc3C(=O)N([C@H](C)CO)C[C@@H]2C)cc1,0,-89*
O=C(C[C@H]1CC[C@H]2[C@@H](COC[C@H](O)CN2C(=O)Nc2ccc(C(F)(F)F)cc2)O1)NCC1CCCCC1,-42,-14
Cc1ccc(S(=O)(=O)N(C)C[C@H]2Oc3c(NC(=O)CCCCCC(=O)Nc4ccccc4N)cccc3C(=O)N([C@@H](C)CO)C[C@H]2C)cc1,4,-91*
C[C@H](CO)N1C[C@H](C)[C@@H](CN(C)CC2CC2)Oc2ccc(NC(=O)Nc3ccc4c(c3)OCO4)cc2CC1=O,2,-83*
COc1ccc(-c2ccc([C@H]3[C@@H](CO)N4C(=O)CN(C(=O)NC(C)C)C[C@H]34)cc2)cc1,-1,-46
C[C@H](CO)N1C[C@H](C)[C@H](CN(C)S(=O)(=O)c2cccs2)OCCCC[C@H](C)Oc2ccc(NC(=O)Nc3ccc(F)cc3)cc2C1=O,-9,-28
